Entries with a potency or affinity are not part of this list. A number with no mark means an inactive call.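 Rule for the calls: active = in all runs, an absorbance decrease of 25% or more of the average positive control decrease; inconclusive = runs conflict, with both active and inactive results; inactive = all runs inactive, opposite-direction effects included.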
Biological target: Protein disulfide-isomerase A6 (Homo sapiens) (UniProt Q15084)
Test: inhibitors of ERp5-mediated insulin aggregation, dose response, biochemical, turbidity, absorbance 650 nm, cherry-picked samples (AID 720566)
Conditions: Recombinant ERp5 insulin aggregation; series mostly up to 35 µM; activity change, negative = inhibition: at the top concentration

Protein disulfide-isomerase A6 (Homo sapiens), sequence (Q15084 whole entry, looked up): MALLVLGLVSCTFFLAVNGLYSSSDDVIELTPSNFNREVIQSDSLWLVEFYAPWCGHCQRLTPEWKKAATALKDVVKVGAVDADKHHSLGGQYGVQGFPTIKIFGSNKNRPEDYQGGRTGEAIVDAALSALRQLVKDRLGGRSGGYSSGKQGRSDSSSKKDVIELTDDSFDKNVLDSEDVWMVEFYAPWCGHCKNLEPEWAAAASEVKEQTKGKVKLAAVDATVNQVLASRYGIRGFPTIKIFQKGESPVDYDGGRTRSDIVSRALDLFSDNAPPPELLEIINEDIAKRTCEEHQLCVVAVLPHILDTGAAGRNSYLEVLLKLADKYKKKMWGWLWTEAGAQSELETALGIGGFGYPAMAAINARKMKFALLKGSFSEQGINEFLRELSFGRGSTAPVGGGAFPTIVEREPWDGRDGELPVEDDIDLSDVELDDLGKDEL

Question: `CCCNC(=O)C[C@@H]1C[C@H]2c3cc(NC(=O)CC4CC4)ccc3O[C@H]2[C@H](CO)O1` was tested. Which “activity change, negative = inhibition” value did it give?
Answer: 3.18%

Question: With `Cc1ccc(S(=O)(=O)C=CS(=O)(=O)c2ccc(C)cc2)cc1` as the compound, how does the “activity change, negative = inhibition” value read?
Answer: -25.3%

Question: Which “activity change, negative = inhibition” value does the source give for `C[C@H]1CN([C@@H](C)CO)C(=O)c2cccc(NC(=O)Nc3cccc4ccccc34)c2O[C@@H]1CN(C)C(=O)Nc1ccc(C(F)(F)F)cc1` here?
Answer: 2.99%

Question: `O=C(NNC(=O)c1ccc2ccccc2c1)Nc1ccc(F)cc1` was tested. Which “activity change, negative = inhibition” value did it give?
Answer: -2.38%

Question: With `CCCNC(=O)C[C@H]1C[C@@H]2c3cc(NC(=O)CC4CC4)ccc3O[C@@H]2[C@@H](CO)O1` as the compound, how does the “activity change, negative = inhibition” value read?
Answer: -10.3%

Question: Which “activity change, negative = inhibition” value does the source give for `COc1ccc(NC(=O)N(C)C[C@@H]2Oc3ccc(NC(=O)Nc4ccc(F)cc4)cc3CC(=O)N([C@@H](C)CO)C[C@@H]2C)cc1` here?
Answer: -9.35%

Question: `C[C@@H]1CN([C@H](C)CO)C(=O)c2cc(C#CCN(C)C)cnc2O[C@H]1CN(C)Cc1cccc(F)c1` was tested. Which “activity change, negative = inhibition” value did it give?
Answer: -4.53%

Question: How did the “activity change, negative = inhibition” value turn out when `CC(=O)Nc1ccc2c(c1)C(=O)N(C)[C@@H]1CC[C@@H](CC(=O)NCC3CC3)O[C@H]1CO2` was run?
Answer: 4.34%

Question: How did the “activity change, negative = inhibition” value turn out when `Cc1ccc(NC(=O)c2cccc(S(C)(=O)=O)c2)cc1` was run?
Answer: 3.21%

Question: How did the “activity change, negative = inhibition” value turn out when `CCCN(C)C[C@@H]1Oc2cc(-c3ccc(F)cc3)ccc2S(=O)(=O)N([C@@H](C)CO)C[C@@H]1C` was run?
Answer: 4.34%

Question: `C[C@@H]1CCCCO[C@@H](CN(C)C(=O)CCC(F)(F)F)[C@H](C)CN([C@@H](C)CO)C(=O)c2cc(NS(=O)(=O)c3ccc(Cl)cc3)ccc2O1` was tested. Which “activity change, negative = inhibition” value did it give?
Answer: 5.59%

Question: For `COc1ccccc1NS(=O)(=O)c1ccc(C(=O)N2CCN(c3ccccn3)CC2)cc1`, which “activity change, negative = inhibition” value is on record?
Answer: -5.32%

Question: How did the “activity change, negative = inhibition” value turn out when `COCC(=O)N(C)C[C@@H]1Oc2cc(C#CC(C)(C)O)ccc2S(=O)(=O)N([C@H](C)CO)C[C@@H]1C` was run?
Answer: -2.42%

Question: Which “activity change, negative = inhibition” value does the source give for `CN(C)C(=O)C[C@H]1C[C@H]2c3cc(NS(C)(=O)=O)ccc3O[C@H]2[C@H](CO)O1` here?
Answer: -4.66%

Question: For `O=C(NN=c1c(=O)c2ccccc2c1=O)c1ccccc1`, which “activity change, negative = inhibition” value is on record?
Answer: -24.4%

Question: With `CCCNC(=O)C[C@H]1C[C@H]2c3cc(NS(C)(=O)=O)ccc3O[C@H]2[C@@H](CO)O1` as the compound, how does the “activity change, negative = inhibition” value read?
Answer: -11.5%

Question: `COc1ccc(S(=O)(=O)Nc2ccc3c(c2)CC(=O)N([C@H](C)CO)C[C@H](C)[C@H](CN(C)C(=O)Nc2ccccc2)O3)cc1` was tested. Which “activity change, negative = inhibition” value did it give?
Answer: -10.3%

Question: With `C/C=C/c1ccc2c(c1)O[C@@H](CN(C)S(C)(=O)=O)[C@H](C)CN([C@@H](C)CO)S2(=O)=O` as the compound, how does the “activity change, negative = inhibition” value read?
Answer: 2.99%

Question: `C[C@H](CO)N1C[C@H](C)[C@@H](CN(C)Cc2ccc(C(=O)O)cc2)Oc2ccc(NS(=O)(=O)c3cccs3)cc2CC1=O` was tested. Which “activity change, negative = inhibition” value did it give?
Answer: 3.54%

Question: Which “activity change, negative = inhibition” value does the source give for `COc1ccc(NC(=O)Nc2ccc3c(c2)C(=O)N([C@H](C)CO)C[C@H](C)[C@@H](CN(C)C(=O)C2CCCCC2)OCCCC[C@H](C)O3)cc1` here?
Answer: 10.1%

Question: Which “activity change, negative = inhibition” value does the source give for `COC(=O)C[C@@H]1C[C@@H]2c3cc(NC(=O)Cc4ccncc4)ccc3O[C@@H]2[C@H](CO)O1` here?
Answer: 0.675%

Question: `COc1ccc(S(=O)(=O)Nc2ccc3c(c2)C(=O)N([C@H](C)CO)C[C@H](C)[C@H](CN(C)C(=O)Nc2ccccc2)O3)cc1` was tested. Which “activity change, negative = inhibition” value did it give?
Answer: -9.35%

Question: For `O=C(N/N=C1\CCCc2ccccc21)c1ccccc1Cl`, which “activity change, negative = inhibition” value is on record?
Answer: -19.1%

Question: How did the “activity change, negative = inhibition” value turn out when `CCN(c1ccccc1)S(=O)(=O)c1ccc(OC)c(NC(=O)c2c(C)noc2C)c1` was run?
Answer: -6.23%

Question: `C[C@@H]1CN([C@H](C)CO)C(=O)c2cccc(NS(=O)(=O)c3ccc(Cl)cc3)c2O[C@@H]1CN(C)Cc1ccc(C(F)(F)F)cc1` was tested. Which “activity change, negative = inhibition” value did it give?
Answer: -7.04%

Question: Which “activity change, negative = inhibition” value does the source give for `C[C@@H]1CN([C@H](C)CO)C(=O)Cc2cc(NC(=O)c3ccncc3)ccc2O[C@H]1CN(C)S(=O)(=O)c1cn(C)cn1` here?
Answer: 2.41% [at 30 µM]

Question: Which “activity change, negative = inhibition” value does the source give for `O=C(C[C@H]1C[C@@H]2c3cc(NC(=O)C4CCC4)ccc3O[C@@H]2[C@H](CO)O1)NCC(F)(F)F` here?
Answer: 1.45%

Question: `COCC(=O)N(C)C[C@H]1Oc2cc(C#CC(C)(C)O)ccc2S(=O)(=O)N([C@@H](C)CO)C[C@H]1C` was tested. Which “activity change, negative = inhibition” value did it give?
Answer: -2.23%

Question: For `COc1ccc2c3c([nH]c2c1)[C@@H](CO)N(Cc1nccs1)CC31CN(C(=O)C2CCCC2)C1`, which “activity change, negative = inhibition” value is on record?
Answer: 3.38%

Question: `COc1ccc(NC(=O)CSc2nnc(NC(=O)C3CC3)s2)cc1OC` was tested. Which “activity change, negative = inhibition” value did it give?
Answer: -1.02%

Question: `CC(C)CC#Cc1ccc2c(c1)O[C@@H](CN(C)C(=O)c1ccccn1)[C@@H](C)CN([C@@H](C)CO)S2(=O)=O` was tested. Which “activity change, negative = inhibition” value did it give?
Answer: -13.4%

Question: `CC(C)C(NC(=O)c1ccc(F)cc1)C(=O)N1CCOCC1` (stereo not drawn) was tested. Which “activity change, negative = inhibition” value did it give?
Answer: 21.2%

Question: How did the “activity change, negative = inhibition” value turn out when `COc1ccc2c3c(n(C)c2c1)[C@H](CO)N(S(C)(=O)=O)CC31CCN(CC2CCCC2)CC1` was run?
Answer: 2.99%

From PubChem BioAssay AID720566 (Broad Institute, 2013)
